Screening data deposited in PubChem BioAssay by several laboratories.
Most compounds without a hit are left out; they make up all but 1.5% or so of the library.
TLR4 MyD88 comp = inhibitors of TLR4-MyD88 association in cells, primary screen, cell-based, HeLa CL3-4, BLA complementation, FRET ratio; Toll-like receptor 4 (Homo sapiens) + Myeloid differentiation primary response protein …; HeLa CL3-4 TLR4/MyD88 BLA complementation; inhibition, % at 8.4 µM; actives 0.18% (n = 200,000); AID 861, 2007; in the data active means inhibition above about 25%;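 further: 0% = vehicle and 100% = reference inhibitor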
NOD2-RIPK2 inh = NOD2-RIPK2 binding disruptors in cells, primary screen, fluorescence, CHO cells, BLA complementation. Receptor-interacting serine/threonine-protein kinase 2 (Homo sapiens), O43353. actives 0.38% (n = 360,000). AID 624267, 2012. inhibition, % at 4.98 µM. CCF4 ratio; in the data active means inhibition above about 21%;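 further: 0% = vehicle only and 100% = reference blocker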
Target sequence (O43353 whole entry, looked up): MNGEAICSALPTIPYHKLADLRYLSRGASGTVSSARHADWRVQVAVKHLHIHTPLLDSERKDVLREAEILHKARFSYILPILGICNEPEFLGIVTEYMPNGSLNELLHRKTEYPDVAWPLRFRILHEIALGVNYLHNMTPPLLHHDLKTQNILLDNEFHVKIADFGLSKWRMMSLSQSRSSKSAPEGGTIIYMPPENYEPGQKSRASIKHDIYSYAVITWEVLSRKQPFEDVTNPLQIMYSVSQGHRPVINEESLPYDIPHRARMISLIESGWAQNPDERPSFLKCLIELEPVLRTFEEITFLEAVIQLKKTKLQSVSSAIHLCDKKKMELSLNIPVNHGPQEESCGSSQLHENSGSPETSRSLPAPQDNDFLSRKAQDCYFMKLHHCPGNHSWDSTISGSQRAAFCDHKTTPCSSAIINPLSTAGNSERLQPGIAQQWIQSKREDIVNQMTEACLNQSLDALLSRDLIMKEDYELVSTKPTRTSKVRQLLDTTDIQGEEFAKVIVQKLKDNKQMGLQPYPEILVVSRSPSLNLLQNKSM
ABHD5 PLIN5 PPI = ABHD5-PLIN5 interaction inhibitors, primary screen, cell lysate, split luciferase complementation, luminescence. Perilipin-5 (Homo sapiens) + 1-acylglycerol-3-phosphate O-acyltransferase ABHD5 (Homo …. Split G. princeps luciferase complementation, 4 h. inhibition, % at 4 µM. actives 0.78% (n = 360,000);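 active means inhibition above the mean inhibition across every tested compound plus 3 SD, cut at about 22% in these data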;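 further: 0% = DMSO only wells and the 100% control is not disclosed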
TLR9-MyD88 block = inhibitors of TLR9-MyD88 association in cells, primary screen, cell-based, CHO, BLA complementation, fluorescence | inhibition, % at 4.98 µM | actives 0.21% (n = 340,000) | CCF4 FRET ratio;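 active means inhibition above the mean over all tested compounds plus 3 SD, cut at about 21% in these data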;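 further: 0% = DMSO only wells and 100% = clavulanate BLA inhibitor control wells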
Beta2AR agonist = beta2AR agonists driving receptor internalization, primary screen, cell-based, FAP fluorogen, flow cytometry | Beta-2 adrenergic receptor (Homo sapiens), P07550 | Am2.2-beta2AR cells | response, % (no concentration beside the values) | actives 0.43% (n = 340,000);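 active means response above a set limit, near 3 SD of response in nonfluorescent compounds, cut at about 42% in these data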
NTR1 agonist = agonists of human NTR1, primary screen, imaging, U2OS cells, beta-arrestin-GFP, high content | Neurotensin receptor type 1 (Homo sapiens), P30989 | NTR1-U2OS beta-arrestin-GFP spot imaging, agonist mode | activation, % at 20 µM | actives 0.17% (n = 330,000) | AID 493036, 2011;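 active means activation at or above 40% of the spot to cytoplasm intensity ratio, with at least 20 cells analyzed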;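 further: 0% = DMSO without peptide and 100% = 100 nM NTR1 peptide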
* = called active by the depositor; / = not tested or not shown; ! = not confirmed by another sample.

SMILES	TLR4 MyD88 comp	NOD2-RIPK2 inh	ABHD5 PLIN5 PPI	TLR9-MyD88 block	Beta2AR agonist	NTR1 agonist
Cc1cc2nc(-c3ccco3)c(Cc3cccc(Cl)c3)n2c(C)c1Br	/	-5	26*	/	/	/
COC(=O)[C@@]1(Cc2ccc(F)cc2)[C@H]2c3cc(C(=O)N(C)C)n(CCO)c3C[C@H]2CN1C(=O)c1ccccc1	/	-16	8	/	/	/
Cc1ccc(NC2=C/C(=N\S(=O)(=O)c3cccs3)c3ccccc3C2=O)c(C)c1	-3	-25	-2	-9	64*	0
CCCNC(=O)C1(C)CCN(C(=O)c2sccc2C)C1 (centres undefined)	/	-3	-7	/	/	/
N=c1c(C(=O)NCc2ccccc2)cc2c(=O)n3ccccc3nc2n1Cc1ccco1	11	8	26*	-10	12	16
O=C(c1ccc(Cl)c(Cl)c1)c1cc(-c2ccccn2)c(N2CCOCC2)s1	22	24*	2	11	-4	2
CCC[C@@H](CN1CCC[C@H]1CN1C(N)=NC[C@H]1CC(C)C)N1C[C@@H](Cc2ccccc2)N(CCc2ccc(Cl)c(Cl)c2)C1=N	/	-5	23*	0	1	-2
CC(=O)Oc1ccc2c(c1)O/C(=C\c1ccncc1)C2=O	/	31*	11	13	18	-1
CC(C)[C@@H]1CN=C(N)N1C[C@@H]1CCCN1C[C@H](C)N1C[C@@H](Cc2ccccc2)N(CCc2ccc(Cl)c(Cl)c2)C1=N	/	4	19	-14	8	1
CCOC(=O)c1csc(N/N=C2\CCCc3ccccc32)n1	/	1	1	-2	2	42*
COc1ccc(CNc2nc(NCc3ccc(OC)c(OC)c3)n(C(=O)c3cccs3)n2)cc1OC	-5	-8	23*	7	20	2
O=C(NCc1ccc(F)cc1)c1cc(C2CCCCN2S(=O)(=O)c2cccs2)on1 (centres undefined)	/	2	-3	/	/	/
C=C1CC2(CC(c3ccccc3)OC(c3ccccc3)C2)OC1=O (centres undefined)	/	2	23*	-5	29	/
CN(C)S(=O)(=O)c1ccc(NC(=O)c2ccncc2)cc1	-4	-1	3	0	-8	1
CN(C)CCCNC(=O)C[C@H]1C[C@H](C(=O)N2CCCCC2)[C@@]2(CCc3ccccc3)c3[nH]c4ccc(Cl)cc4c3CCN2C1=O	/	-9	22*	-6	40	36
COc1ccc(C(C(=O)NCc2ccccc2)n2c(-c3ccncc3)nc3ccccc32)cc1 (centres undefined)	/	1	-6	/	/	/
CC(C)CN(C(=O)COC(=O)CCSc1ccc(Cl)cc1)c1c(N)n(Cc2ccccc2)c(=O)[nH]c1=O	/	-8	-2	-12	/	/
Cc1ccc(C(=O)/C=C/c2c[nH]c3ccccc23)cc1	25	25*	0	16	9	12
C[C@@H](CN1CCC[C@H]1CN1C(N)=NC[C@@H]1Cc1ccccc1)N1C[C@@H](Cc2ccccc2)N(CCc2ccc(Cl)c(Cl)c2)C1=N	/	-1	41*	3	7	-1
O=C(/C=C/c1ccc([N+](=O)[O-])cc1)/C=C/c1ccco1	/	1	63*	8	15	-1
CCOC(=O)C1=C(C)N(c2ccccc2)C(=O)/C1=C\c1ccco1	-11	-2	6	7	-5	2
CC(=O)SC(C[N+](=O)[O-])c1cn(C(C)=O)c2ccccc12 (centres undefined)	21	8	-14	5	49*	13
COc1ccccc1C(=O)NCCC(=O)N1CC=C(c2ccccc2)CC1	/	3	24*	-6	-5	0
CCOc1cc(NC(=S)NCC2CCCO2)c(OCC)cc1NC(=O)c1cccc(C)c1 (centres undefined)	7	-6	-12	-6	47*	6
CC[C@H](C)Cc1cn([C@@H](CCCN=C(NC(=O)OC(C)(C)C)NC(=O)OC(C)(C)C)C(=O)NCCCCCCCCCCC(=O)N2CCN(C(=O)OC(C)(C)C)CC2)nn1	/	-6	15	-2	9	45*
SMILES	TLR4 MyD88 comp	NOD2-RIPK2 inh	ABHD5 PLIN5 PPI	TLR9-MyD88 block	Beta2AR agonist	NTR1 agonist
Cc1ccc(Cl)cc1NC1=C/C(=N\S(=O)(=O)c2cccs2)c2ccccc2C1=O	-9	-9	-6	-3	45*!	30
Cc1ccc2ccccc2c1C(O)c1ncc(-c2ccccc2)[nH]1 (centres undefined)	/	8	1	/	/	/
O=C(C1=C(O)C(=O)N(CCN2CCOCC2)C1c1ccc(F)cc1)c1cc2ccccc2o1 (centres undefined)	/	-8	-2	6	75*	-1
S=C(NCCc1ccccn1)Nc1ccc(Cl)c(Cl)c1	-9	-8	5	2	53*	-1
CC(C)[C@@H]1Cc2[nH]n(C)c(=O)c2[C@H](c2ccc(Cl)cc2)O1	/	-2	-2	/	/	/
CC(C)(C)c1ccc(C(=O)NCCN2CCOCC2)cc1	/	6	5	-5	0	1
O=C(/C=C/c1cccc([N+](=O)[O-])c1)c1ccc2c(c1)OCCO2	14	0	23*	0	2	3
Cc1cc(N2C(=O)C=CC2=O)c([N+](=O)[O-])cc1C	5	22*	33*	0	24	-2
Cc1cc2n(n1)C(c1ccccc1)CC(c1ccc(Br)cc1)=N2 (centres undefined)	-10	22*	-5	24*	-18	/
COc1ccc(C(=O)/C(C#N)=N/Nc2ccc([N+](=O)[O-])cc2)cc1	6	4	4	3	46*	6
CC(C)COc1cccc(-c2cc(C(=O)N/N=C/c3ccncc3)c3ccccc3n2)c1	/	5	0	-7	51*	6
COc1cc(C(CCN2CCCCC2)c2c(OC)cc(OC)c3c(-c4ccccc4)cc(=O)oc23)cc(OC)c1OC (centres undefined)	/	8	20	6	7	26
